Bioassay records: PubChem BioAssay, National Center for Advancing Translational Sciences (NCATS)
FMDV antiviral: blocks foot and mouth disease virus | FMDV antiviral cell-based qHTS | Potency, µM (highest dose often 57.9 µM), inactives show top-dose activity change, negative = inhibition, usual class: inhibitors | hit rate 1.2% among 410,000 | AID 1159524; calls by dose curve; tested in HEK293T cells; also: read-out not given here; potency is read from the fitted curve at half-maximal effect; nearly all actives have a fitted effect of over 45% in size
MARV entry inh: Marburg virus entry inhibition; Potency, µM (top dose mostly 37.8 µM), without a hit: at the top dose activity change, negative = inhibition, actives largely listed as inhibitors; hit rate 1.8% among 300,000; AID 540276; Marburg virus pseudotyped entry inhibition, cell reporter; calls by dose curve; tested in HEK293 cells; also: potency is read from the fitted curve at half-maximal effect
HCMV antiviral: human cytomegalovirus inhibition; HFF cells, HCMV-luciferase reporter, 72 h; stronger effect = lower value; AID 1259415; hit rate 4.5% among 410,000; activity change, negative = inhibition, % at 57.5 µM; in the data active = activity change below about -60%; inconclusive = no clear call, values can overlap the other calls; inactive = above about -39%
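Human foreskin fibroblasts infected with luciferase-reporter HCMV at MOI 1 PFU/cell, compounds at two doses. Luciferase measured 72 h post infection; normalized to buffer-only basal and Salinomycin (10uM) controls.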
HCV inh: HCV inhibition; AID 651820; hit rate 3.4% among 340,000; Potency, µM (top dose mostly 41.8 µM), for inactives: top-dose activity change, negative = inhibition, hits mostly inhibitors; Huh7.5.1 HCVcc-Cre infection, luciferase reporter, 44 h; active = well fitted inhibition curve with a large enough effect; inconclusive = small, poorly fitted or top-dose-only effect, or another doubt; inactive = no such curve, though single readings can be large or run the other way; also: potency is read from the fitted curve at half-maximal effect
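1,000 cells/well; 4 h culture; + compound; + HCVcc-Cre (~0.5 moi); 44 h; luciferase substrate, RT 15 min; read 15 sec.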
LASV entry inh: Lassa virus entry inhibition | hit rate 1.2% among 300,000 | Potency, µM (titrated, usually from 37.9 µM), for the others: at the top dose activity change, negative = inhibition, usual class: inhibitors | Lassa virus pseudotype entry inhibition, cell reporter | AID 540256; calls by dose curve; tested in HEK293 cells; also: potency is read from the fitted curve at half-maximal effect; nearly all actives have a fitted effect of over 50% in size
The depositor's hits bear a star; [ ] = another dose, or the depositor's remark. An excerpt weighted towards active compounds, which were near 7.9% of everything screened. % is scaled to controls: 0 for no effect and ±100 for the full control effect.

`Cc1ccc2c(c1)c1nc3ccccc3nc1n2CCN1CCOCC1` gave FMDV antiviral 5%, MARV entry inh -22%, HCMV antiviral -14, HCV inh 13µM* and LASV entry inh inconclusive.
Screening O=C(CSc1nc(C2CC2)nc2ccccc12)Nc1ccccc1 returned FMDV antiviral -20%, MARV entry inh inconclusive, HCMV antiviral -36, HCV inh inconclusive and LASV entry inh -5%[46.1 µM].
NC(=O)CSc1nc2cc(Cl)ccc2c(=O)n1C1CCCCC1 was read as FMDV antiviral -20%, MARV entry inh inconclusive, HCMV antiviral -14, HCV inh 11µM* and LASV entry inh 19%[46.1 µM].
For Cc1cc(Nc2ccc(C(C)C)cc2)nc(-n2nc(C)cc2C)n1 the results were FMDV antiviral -24%, HCMV antiviral -91* and LASV entry inh inconclusive.
`Cc1cc2nc(C3CCN(Cc4nnnn4Cc4cccs4)CC3)[nH]c2cc1C` gave FMDV antiviral -4%, MARV entry inh inconclusive, HCMV antiviral 19, HCV inh 11µM* and LASV entry inh inconclusive.
For Cc1cccc(N2C(=O)NC(=O)/C(=C\c3cnc(-c4ccccc4)nc3)C2=O)c1 the results were FMDV antiviral -12%, MARV entry inh inconclusive, HCMV antiviral -10, HCV inh 11µM* and LASV entry inh 18%.
`C[C@@H](C(=O)NCCc1ccccc1)N1C(=O)N2CCc3c([nH]c4ccccc34)[C@@]2(C)C1=O` gave FMDV antiviral -33%, HCMV antiviral -5 and HCV inh 11µM*.
COCCCNc1oc(-c2ccc(COc3ccccc3C)o2)nc1C#N was read as FMDV antiviral -21%, MARV entry inh inconclusive, HCMV antiviral -24 and LASV entry inh -17%[46.1 µM].
Screening CN1C(=O)C(C2(O)C(=O)N(Cc3ccccc3)c3cc([N+](=O)[O-])ccc32)c2ccccc21 (centres undefined) returned HCMV antiviral -79*.
Cc1nc2nc(NC(=O)C(C)(C)C)[nH]n2c(=O)c1Cc1ccccc1 was read as FMDV antiviral -8%, MARV entry inh 9%[46.1 µM], HCMV antiviral 15 and LASV entry inh 14%[46.1 µM].
`Cc1ccc(-c2c(C(=O)N3CCN(c4cccc(C)c4)C(C)C3)oc(=O)c3ccccc23)cc1` (centres undefined) gave FMDV antiviral inconclusive, MARV entry inh inconclusive, HCMV antiviral -70* and LASV entry inh inconclusive.
COc1ccc(/C=C2\SC(=S)N(CCCC(=O)N3CCN(C)CC3)C2=O)cc1 was read as FMDV antiviral 5%, MARV entry inh inconclusive, HCMV antiviral -77*, HCV inh 16% and LASV entry inh inconclusive.
`COC(=O)N/N=C(\C)c1ccc(OC(F)F)cc1` gave FMDV antiviral 52%, MARV entry inh inconclusive, HCMV antiviral 45, HCV inh 21% and LASV entry inh 30%.
Screening O=C1CC(c2ccc(F)cc2)CC2=C1C=Nc1ccccc1N2 (centres undefined) returned FMDV antiviral inconclusive, MARV entry inh inconclusive, HCMV antiviral -31 and HCV inh -20%.
`CCOc1ccc(NC(=O)[C@H](Cc2ccccc2)N2Cc3ccccc3C2=O)cc1` gave FMDV antiviral -1%, MARV entry inh -13%[46.1 µM], HCMV antiviral 7 and LASV entry inh 1%[46.1 µM].
`COc1cccc(CNCCSc2nnnn2C)c1OCc1ccccc1` gave FMDV antiviral -11%, MARV entry inh inconclusive, HCMV antiviral 0 and LASV entry inh inconclusive.
`COc1ccc(CN2CCOc3ccc(CN4CCC(Oc5cccnc5)CC4)cc3C2)cc1` gave FMDV antiviral -24%.
`O=C(CCCn1c(=O)c2ccccc2n(Cc2cccc(Cl)c2)c1=O)NCCc1ccc(Cl)cc1` gave FMDV antiviral -19%, MARV entry inh inconclusive, HCMV antiviral -8 and LASV entry inh inconclusive.
CCNc1ccc(Br)cc(C(=O)/C=C/c2ccc(Cl)cc2)c1=O was read as FMDV antiviral inconclusive, MARV entry inh inconclusive, HCV inh inconclusive and LASV entry inh -5%.
Cc1ccc(-c2noc(CNC(=O)c3ccccc3)n2)cc1 was read as FMDV antiviral 7%, MARV entry inh 29%[46.1 µM], HCMV antiviral -1 and LASV entry inh 18%[46.1 µM].
`CCn1nc(-c2cccs2)nc2c(=O)n(C)c(=O)nc1-2` gave FMDV antiviral 1.6µM*, MARV entry inh 0.89µM*, HCV inh 0.56µM* and LASV entry inh inconclusive.
For CCCOc1ccc(CN2C(=O)C(=O)c3cccc(C)c32)cc1 the results were FMDV antiviral -13%, MARV entry inh inconclusive, HCMV antiviral -19 and LASV entry inh -20%[46.1 µM].
For O=C1C(Cl)=C(NCc2ccco2)C(=O)c2ccccc21 the results were FMDV antiviral -18%, MARV entry inh inconclusive, HCMV antiviral -86*, HCV inh 8.9µM* and LASV entry inh -10%[46.1 µM].
Screening O=C(CN1C(=O)/C(=C/c2ccco2)SC1=S)NC1CCS(=O)(=O)C1 (centres undefined) returned FMDV antiviral -5%, HCMV antiviral 4 and HCV inh 5%.
`O=S(=O)(Nc1ccc(C(O)(C(F)(F)F)C(F)(F)F)cc1)c1ccc(Cl)c2nonc12` gave FMDV antiviral 35µM*.
Fc1c(F)c(F)c(N/N=C/c2c[nH]c3ccccc23)c(F)c1F was read as FMDV antiviral 7%, MARV entry inh inconclusive, HCMV antiviral -65*, HCV inh inconclusive and LASV entry inh -18%.
For CSc1ncc(Cl)c(C(=O)N(Cc2ccc(N(C)C)cc2)Cc2ccco2)n1 the results were FMDV antiviral -23%, MARV entry inh -4%[46.1 µM], HCMV antiviral -17 and LASV entry inh -28%[46.1 µM].
COc1ccccc1N(CC(=O)N/N=C/c1ccc(OCC(=O)NCc2ccco2)cc1)S(=O)(=O)c1ccc(C)cc1 was read as FMDV antiviral -25%, MARV entry inh inconclusive, HCV inh 5µM* and LASV entry inh inconclusive.
Fc1ccc(C(Nc2ccccc2Cl)c2nnc(-c3ccccc3Cl)o2)cc1 (centres undefined) was read as FMDV antiviral -14%, MARV entry inh inconclusive, HCMV antiviral -4 and LASV entry inh -26%[46.1 µM].
Screening COc1ccc2c(c1)c(C(=O)CN1CCN(C)CC1)c(C)n2Cc1ccccc1 returned FMDV antiviral -24%, MARV entry inh 20µM*, HCMV antiviral -21, HCV inh -27% and LASV entry inh -6%.
Screening O=c1c2cc(Br)ccc2[nH]c(=S)n1Cc1cccnc1 returned FMDV antiviral -4%, MARV entry inh 4%, HCMV antiviral -19, HCV inh 1% and LASV entry inh 15%.
